ChEMBL document CHEMBL3988442, “University of Dundee, Small-Polar-MMV Screening Library” (2021)
Screen size: about 48,000 compounds; about 13,000 (27%) showed an effect of 50% or more. This is one part of the list.

system: Wolbachia pipientis; assay: Anti-Wolbachia Cell-Based Screen; format: functional; design: scale not given: in the data most compounds retested in dose-response had high values; details: 5 µM

Row | SMILES | Percent Effect [%]
1 | CCn1cc(NC(=O)C2CCN(CC(=O)NC3CCCC3)CC2)cn1 | 91.7
2 | Cc1cccc(C(C(=O)NCCc2nc(C)cc(=O)[nH]2)N(C)C)c1 (stereo not given) | 7.079
3 | Cc1nnc([C@@H]2CC[C@@H]3[C@@H](CCN3S(C)(=O)=O)O2)o1 | 4.456
4 | O=C(C1CCCCC1)N1CCCC([C@@H]2C[C@H](C(F)F)n3ncnc3N2)C1 (stereo not given in full) | 100.7
5 | CC(C)N1CCCC2(CCN(c3nccc(C(F)(F)F)n3)C2)C1=O (stereo not given) | -9.493
6 | Cn1cc(CN2C[C@@H]3COC[C@]3(C(=O)N3CCCO3)C2)cn1 | -0.6058
7 | O=C(NCCCNc1ccccc1)c1scnc1Cl | 2.651
8 | OC(COCc1ccccc1)CSc1nnc2ccccn12 (stereo not given) | -5.176
9 | COC[C@@]12CCO[C@@H]1CCN(Cc1sccc1C)C2.O=C(O)C(F)(F)F | 9.781
10 | COc1ccc(Cl)cc1CS(=O)(=O)Cc1nc(C)no1 | 9.011
11 | CNC(=O)c1noc(CN2CC[C@](C)(O)[C@H](C)C2)n1 | 23.29
12 | CC1CCC(NCCCN2CCOCC2)CC1 (stereo not given) | -18.43
13 | N#CC1COCCN1S(=O)(=O)c1ccc2c(c1)CCC2 (stereo not given) | 4.042
14 | CC(C)NC(=O)CCNC(=O)c1c(Br)c2ccccc2n1C | 2.193
15 | Cc1nc(-c2cnn(C)c2)nc2c1CN(C(=O)c1cccn1C)CC2 | -11.99
16 | CCS(=O)(=O)CC(=O)N1CCCC1c1noc(C2CC2)n1 (stereo not given) | -5.674
17 | CCN(CC)C(=O)C1(NCc2nc(C)c(C)o2)CCCCC1 | -3.366
18 | O=C(NC[C@H]1OC[C@@H](NC(=O)c2ccccc2)[C@@H]1O)c1ccncc1 | -2.654
19 | COc1cc(NC(=O)C2CC(=O)N(c3cccc(F)c3)C2)ncn1 (stereo not given) | -6.208
20 | CNc1nc(N2CCN(CC=C(C)C)C(CCO)C2)nc2c1CCC2 (stereo not given) | -3.074
21 | COCc1c(C(=O)N2CCCC(C(=O)c3nccn3C)C2)noc1C (stereo not given) | -5.481
22 | COc1ccccc1CCC(=O)N1C[C@H](c2ccccc2)[C@@H](N)C1 | -7.051
23 | CC(=O)NCC(=O)N1C[C@H](OCc2cccnc2)[C@H]2COC[C@H]21 | -9.929
24 | COc1cccc(N2CCN(Cc3ccc(NC(C)=O)cc3)CC2=O)c1 | -1.185
25 | CCN(CC)C(=O)C1CCCN1C(=O)c1cccc(-n2cnnn2)c1 (stereo not given) | 98.96
26 | O=C(NCCCc1nnc2ccccn12)c1ccccc1C1CCNC1 (stereo not given) | 3.583
27 | O=C(O)C(F)(F)F.O=C(c1ccc(F)cc1)N1CC[C@H]2[C@H]1CCN2CC1CCOCC1 | -29.44

Row | SMILES | Percent Effect [%]
28 | Cc1nc2ccccc2nc1NCc1nnc2n1CCC2 | -17.33
29 | CN1CCN(c2ccc(NS(=O)(=O)c3ccc(Br)s3)cc2C(=O)O)CC1 | 107.3
30 | Cc1nccn1C1CCCN(C(=O)Cn2ccc(=O)n(C)c2=O)C1 (stereo not given) | -5.053
31 | NCC1Cc2cccc(-c3ccc(O)c(F)c3)c2O1 (stereo not given) | 16.35
32 | Cc1ncc2c(n1)CN(Cc1nc3c(F)cccc3[nH]1)CC2 | -1.881
33 | Cc1cccc(CN2CCC(c3nnc(-c4scnc4C)o3)CC2)c1 | 109.5
34 | CN(Cc1ccco1)Cc1cncc2c1CCN(c1ncccn1)C2.Cl.Cl | 2.734
35 | CS(=O)(=O)c1ccc(-c2cc(O)cc(CCC3CCCCN3)c2)cc1 (stereo not given) | -20.81
36 | COc1ccc(S(=O)(=O)N2CCN(C)c3ncccc3C2)cc1.O=C(O)C(F)(F)F | 100.8
37 | Cn1c(C(N)=O)ccc1-c1ccccc1 | 3.483
38 | CS(=O)(=O)c1cccc(Cl)c1C(=O)NCCN1C(=O)CCC1=O | -4.304
39 | COC(=O)C(C)CN(Cc1ccccc1)C(=O)CN1CCCNC1=O (stereo not given) | -9.826
40 | O=C(CCc1ccc(-n2cnnn2)cc1)Nc1ccncc1 | 118.2
41 | CCOc1cc(CNCc2nc(C)cc(=O)[nH]2)c(Cl)cc1OC(C)C | -17.65
42 | C[C@@H]1CN(C2(C(=O)N3CCCCCC3)Cc3ccccc3C2)C[C@H](C)O1 | 10.21
43 | CCOC(=O)N1[C@@H](c2ccco2)[C@@H](C(=O)NC)C[C@]12CCCCNC2=O | 102
44 | Cc1cc(C)n(CC2CCCCN2C(=O)c2ccc3nncn3c2)n1 (stereo not given) | 3.82
45 | COc1cc(N2C[C@H]3CN(C(=O)c4cccnc4)C[C@H]3C2)ncn1.O=C(O)C(F)(F)F | -0.6433
46 | CCC(=O)Nc1ccc2c(c1)C1(CCOCC1)CN2CCOC.O=C(O)C(F)(F)F | 101.5
47 | CCc1csc(CNCC(=O)Nc2ccc(Cl)c(C)c2)n1 | 20.64
48 | Cn1nnnc1SCC1COc2ccccc2O1 (stereo not given) | 100.3
49 | FC(F)(F)c1ccnc(N2CCCN(C3CCOCC3)CC2)c1 | -6.382
50 | O=C(C1CCCN(CCc2ccc3c(c2)CCO3)C1)N1CCCC1 (stereo not given) | 96.85
51 | CS(=O)(=O)CCCN(CCc1cccc(F)c1)C1CC1 | 89.73
52 | O=C(N[C@@H]1CCNC[C@H]1O)c1ccc(-c2ccc(F)cc2)cc1 | 15.94
53 | CC(C)(C)CN1CCCC(c2nccnc2Nc2cnccn2)C1 (stereo not given) | 141
54 | Cc1ccc(CN2CCc3c(CN(C)C)n[nH]c3C2)s1.O=C(O)C(F)(F)F.O=C(O)C(F)(F)F | -7.014

Row | SMILES | Percent Effect [%]
55 | CNc1ncc(C(=O)N2CC[C@@](O)(C3CCOCC3)[C@H](C)C2)cn1 | -7.674
56 | Cl.O=C(NC1CCCC1)c1ccnc(C2CCNCC2)c1 | 105.6
57 | CN(C)C(=O)CN(C)C(=O)c1cnc(Cc2ccc(F)cc2)s1 | -0.8881
58 | O=C(O)C(F)(F)F.O=C(O)C(F)(F)F.O=C(c1ccncc1)N1CCCC2(CCN(c3cccnc3)C2=O)C1 (stereo not given) | -3.414
59 | CC(C)(C)c1noc(CN2CCCN(Cc3cccs3)CC2)n1 | 1.032
60 | Cc1cc(C)n(Cc2ccc(C(=O)NCCN3CCOCC3)cc2)n1 | 0.4084
61 | CCOc1ccccc1C(=O)Nn1c(C)cc(C)cc1=O | 121
62 | Cc1ccc(CN2CC[C@H]3C(=O)N(Cc4cccnc4)CCO[C@H]3C2)o1.O=C(O)C(F)(F)F.O=C(O)C(F)(F)F | -24.56
63 | O=C(Cn1ccc2ccc(Cl)cc21)/N=c1\[nH]nc(C2CCCO2)s1 (stereo not given) | 134.6
64 | COc1cc2c(nn1)CCN(Cc1ncc(C(C)(C)C)o1)C2 | 5.733
65 | O=C1C[C@@H]2CCN(Cc3ccccc3)C[C@@H]2CCN1C1CCCCC1 | -3.832
66 | CC(=O)NCCNc1nc(C2CCCC2)nc2c1cnn2C | -24.98
67 | Cc1nn(C)cc1CN1CCC(c2ncc(Cl)cc2S(C)(=O)=O)CC1 | 110.1
68 | CC(C)COC(C)C(=O)NCc1ccc(Cn2ccnc2)cc1 (stereo not given) | 0.5486
69 | CCC(Nc1ccc(Oc2cccc(C#N)c2)cc1)C(N)=O (stereo not given) | 18.43
70 | COCC(NC(=O)c1ccc(O)nc1)c1ccc(C)o1 (stereo not given) | 3.678
71 | CC(=O)NCc1noc2c1CN(Cc1cccs1)CC2 | -5.877
72 | Cc1ccc(F)c2c1CCCN2C(=O)Cc1c(C)nn(C)c1C | -7.331
73 | OCCOc1ccc(NCc2cc(F)cc3cccnc23)cn1 | -4.55
74 | CCc1noc(CN(CCc2ccccc2)C2CCN(C)CC2)n1 | 1.802
75 | CCOC(=O)c1ccc(CNC(=O)c2ccncc2Cl)o1 | 1.896
76 | CNC(=O)[C@H]1CCS(=O)(=O)[C@@H]2CN(Cc3ccc(OC)cc3)C[C@H]12 | 0.06663
77 | CNC(=O)C1(N2CCC[C@H]2C(=O)NC2CCCCC2)CCOCC1.Cl | -2.575
78 | C/C(=C\c1ccccc1)CN1CCCC(c2nnc3n2CCNCC3)C1.Cl (stereo not given) | 87.16
79 | CC(=O)N1Cc2nccn2CC(CNC(=O)c2cnccn2)C1 (stereo not given) | -28.44
80 | COc1cc(C)cc(C(C(=O)O)N(C)Cc2cnn(C)c2)c1OC (stereo not given) | -13.95
81 | CC(C)NC(=O)N1CCC(c2nnc3ccc(C(=O)N(C)C)cn23)C1 (stereo not given) | 2.89

Row | SMILES | Percent Effect [%]
82 | Cc1cccc(SC2CCN(C(=O)CCNS(C)(=O)=O)CC2)c1 | 90.55
83 | CN(C)Cc1ccnc(C2CN(Cc3nccs3)CCO2)n1 (stereo not given) | 100.5
84 | CC(C)CNc1cc(-c2c[nH]nc2C2CCN(C(=O)C3CC3)C2)ccn1 (stereo not given) | 239.9
85 | CC(C)c1cccc(NC(=O)Cn2c(=O)n(C)c(=O)c3sccc32)c1 | 155.2
86 | COCCn1cncc1Cn1cccc(C(F)(F)F)c1=O | -5.803
87 | CC(=O)N1CCC(Nc2cc(F)ccc2OCC2CCCO2)CC1 (stereo not given) | 103.1
88 | COc1c(CNCCC(=O)NC2CCCCC2)c(C(C)C)nn1C | 109.1
89 | CCCNC(=O)C(C)NC(=O)CCc1ccccc1Br (stereo not given) | -13.88
90 | NC(=O)c1cc2c(nc1CC1CCCCO1)CCC2 (stereo not given) | -20.91
91 | COc1cc(C(=O)NC2COc3ccccc3C2)ccc1OCC(N)=O (stereo not given) | 16.72
92 | C/C(NC(=O)c1ccco1)=C1/C(=O)C[C@@H]2[C@H]1C2(C)C | 112.1
93 | CNc1cc(C)nc(N2C[C@H](NC(=O)C3CCOCC3)[C@@H](C3CC3)C2)n1 | -20.28
94 | O=S(=O)(N1CCCCC1)N1CCOC2(CCCC2)C1 | -3.647
95 | Fc1ccc(-c2nnc(CNC3CCc4ncnn4C3)o2)cc1 (stereo not given) | -10.58
96 | Cc1nc(CN(Cc2cccnc2)Cc2ccsc2)c[nH]1 | -3.654
97 | CCOc1ccc2[nH]c(=O)c(CN(C)CCc3cn[nH]c3)cc2c1 | -1.744
98 | CCC(C)(C)NC(=O)c1ccc(NC(=O)NCc2cc(C)no2)cc1 | -4.635
99 | O=C(NCC1(C(=O)O)CCC1)c1nnn(-c2ccc(F)cc2)c1C1CC1 | 4.547
100 | O=C(c1cc2c(s1)CCC2)N1CCCC(c2cnccn2)C1 (stereo not given) | 144.9
101 | COCCC(=O)N1C[C@@H]2COC[C@]2(COCc2cccnc2)C1 | -10.08
102 | Cc1cc(CN2CCCC(CNC(=O)Cn3cccn3)C2)oc1C (stereo not given) | -41.99
103 | CNC(=O)[C@@H]1[C@@H](c2ccccc2)CN2CCN(Cc3cc(C)no3)C[C@H]12 | 101.2
104 | CC(C)=CCCC1(C)C=Cc2c(cc(C)n(CCC(=O)O)c2=O)O1 (stereo not given) | 110.1
105 | CC1(C)CNC(=O)c2nc(C3CCCN(C(=O)C4CC4)C3)[nH]c2C1 (stereo not given) | -1.543
